{"source": "PubChem BioAssay AID1159580", "about": "(chemical genetic matrix, 2015)", "test": "chemical genetic growth profiling, strain panel (AID 1159580);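 note: tested at 20 µM; growth read once vehicle control cultures reached saturation at 30 °C; 1 = growth at the plate median or of vehicle wells; lower values mean less growth of the strain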", "settings": "S. cerevisiae deletion strains, growth OD", "key": {"[1]": {"settings": "locus YDL101C, strain DUN1, stronger effect = lower value"}, "[2]": {"settings": "locus YHR030C, strain SLT2, stronger effect = lower value"}}, "note": "The whole screen tested about 5,500 compounds, of which about 2,000 (36%) were called active. Inconclusive results (about 18%) are left out. The list shows a part of the results. Values without a mark were called inactive. Cut-off read from the data, not from the text of the source: active = normalized growth mostly below about 0.91 (no sharp cut-off); inconclusive = no clear call, values can overlap the other calls; inactive = mostly above about 0.92."}
{"smiles": "Cc1nn(C)c(C(=O)Sc2ccc(OC(F)(F)F)cc2)c1[N+](=O)[O-]", "values": [{"measurement": "normalized growth", "setting": "locus YAR019C, strain CDC15, stronger effect = lower value", "value": 0.977}, {"measurement": "normalized growth", "setting": "locus YBL105C, strain PKC1, stronger effect = lower value", "value": 0.974}, {"measurement": "normalized growth", "setting": "locus YBR135W, strain CKS1, stronger effect = lower value", "value": 0.969}, {"measurement": "normalized growth", "setting": "locus YBR136W, strain MEC1, stronger effect = lower value", "value": 0.984}, {"measurement": "normalized growth", "setting": "locus YBR160W, strain CDC28, stronger effect = lower value", "value": 0.977}, {"measurement": "normalized growth", "setting": "locus YDL017W, strain CDC7, stronger effect = lower value", "value": 0.977}, {"measurement": "normalized growth", "setting": "locus YDL028C, strain MPS1, stronger effect = lower value", "value": 0.985}, {"measurement": "normalized growth", "setting": "[1]", "value": 0.978}, {"measurement": "normalized growth", "setting": "locus YDL108W, strain KIN28, stronger effect = lower value", "value": 0.98}, {"measurement": "normalized growth", "setting": "locus YDL132W, strain cdc53, stronger effect = lower value", "value": 0.952}, {"measurement": "normalized growth", "setting": "locus YDL214C, strain PRR2, stronger effect = lower value", "value": 0.946}, {"measurement": "normalized growth", "setting": "locus YDR052C, strain DBF4, stronger effect = lower value", "value": 0.983}, {"measurement": "normalized growth", "setting": "locus YDR054C, strain cdc34, stronger effect = lower value", "value": 0.952}, {"measurement": "normalized growth", "setting": "locus YDR226W, strain ADK1, stronger effect = lower value", "value": 0.982}, {"measurement": "normalized growth", "setting": "locus YDR477W, strain SNF1, stronger effect = lower value", "value": 0.993}, {"measurement": "normalized growth", "setting": "locus YER123W, strain YCK3, stronger effect = lower value", "value": 0.895}, {"measurement": "normalized growth", "setting": "locus YER133W, strain GLC7, stronger effect = lower value", "value": 1}, {"measurement": "normalized growth", "setting": "locus YFL009W, strain cdc4, stronger effect = lower value", "value": 0.965}, {"measurement": "normalized growth", "setting": "locus YFL029C, strain CAK1, stronger effect = lower value", "value": 0.978}, {"measurement": "normalized growth", "setting": "locus YFR003C, strain YPI1, stronger effect = lower value", "value": 0.978}, {"measurement": "normalized growth", "setting": "locus YFR019W, strain FAB1, stronger effect = lower value", "value": 0.972}, {"measurement": "normalized growth", "setting": "locus YFR028C, strain CDC14, stronger effect = lower value", "value": 0.987}, {"measurement": "normalized growth", "setting": "locus YGR040W, strain KSS1, stronger effect = lower value", "value": 1.03}, {"measurement": "normalized growth", "setting": "locus YGR052W, strain FMP48, stronger effect = lower value", "value": 0.988}, {"measurement": "normalized growth", "setting": "locus YGR092W, strain DBF2, stronger effect = lower value", "value": 0.939}, {"measurement": "normalized growth", "setting": "[2]", "value": "1.25 [resistant] (active)"}, {"measurement": "normalized growth", "setting": "locus YHR079C, strain IRE1, stronger effect = lower value", "value": 0.977}, {"measurement": "normalized growth", "setting": "locus YHR082C, strain KSP1, stronger effect = lower value", "value": 0.947}, {"measurement": "normalized growth", "setting": "locus YHR205W, strain SCH9, stronger effect = lower value", "value": 0.611}, {"measurement": "normalized growth", "setting": "locus YIL147C, strain SLN1, stronger effect = lower value", "value": 0.985}, {"measurement": "normalized growth", "setting": "locus YJL095W, strain BCK1, stronger effect = lower value", "value": 0.947}, {"measurement": "normalized growth", "setting": "locus YJL128C, strain PBS2, stronger effect = lower value", "value": 0.87}, {"measurement": "normalized growth", "setting": "locus YJL157C, strain FAR1, stronger effect = lower value", "value": 0.978}, {"measurement": "normalized growth", "setting": "locus YJR016C, strain ILV3, stronger effect = lower value", "value": 0.977}, {"measurement": "normalized growth", "setting": "locus YJR066W, strain TOR1 (second series), stronger effect = lower value", "value": 1.02}, {"measurement": "normalized growth", "setting": "locus YJR066W, strain TOR1, stronger effect = lower value", "value": 0.936}, {"measurement": "normalized growth", "setting": "locus YKL048C, strain ELM1, stronger effect = lower value", "value": 0.989}, {"measurement": "normalized growth", "setting": "locus YKL067W, strain YNK1, stronger effect = lower value", "value": 0.96}, {"measurement": "normalized growth", "setting": "locus YKL101W, strain HSL1, stronger effect = lower value", "value": 0.985}, {"measurement": "normalized growth", "setting": "locus YKL193C, strain SDS22, stronger effect = lower value", "value": 0.975}, {"measurement": "normalized growth", "setting": "locus YKL203C, strain TOR2, stronger effect = lower value", "value": 1.13}, {"measurement": "normalized growth", "setting": "locus YLR113W, strain HOG1, stronger effect = lower value", "value": "0.834 (active)"}, {"measurement": "normalized growth", "setting": "locus YLR133W, strain CKI1, stronger effect = lower value", "value": 0.949}, {"measurement": "normalized growth", "setting": "locus YLR403W, strain SFP1, stronger effect = lower value", "value": 0.99}, {"measurement": "normalized growth", "setting": "locus YML070W, strain DAK1, stronger effect = lower value", "value": 0.959}, {"measurement": "normalized growth", "setting": "locus YMR001C, strain CDC5, stronger effect = lower value", "value": 0.979}, {"measurement": "normalized growth", "setting": "locus YMR205C, strain PFK2 (second series), stronger effect = lower value", "value": 0.965}, {"measurement": "normalized growth", "setting": "locus YMR277W, strain FCP1, stronger effect = lower value", "value": 0.968}, {"measurement": "normalized growth", "setting": "locus YNL006W, strain LST8, stronger effect = lower value", "value": 0.974}, {"measurement": "normalized growth", "setting": "locus YNL020C, strain ARK1, stronger effect = lower value", "value": 0.95}, {"measurement": "normalized growth", "setting": "locus YNL161W, strain CBK1, stronger effect = lower value", "value": 0.98}, {"measurement": "normalized growth", "setting": "locus YNL183C, strain NPR1, stronger effect = lower value", "value": 1.04}, {"measurement": "normalized growth", "setting": "locus YNL207W, strain RIO2, stronger effect = lower value", "value": 0.989}, {"measurement": "normalized growth", "setting": "locus YNL222W, strain SSU72, stronger effect = lower value", "value": 0.976}, {"measurement": "normalized growth", "setting": "locus YNL307C, strain MCK1 (second series), stronger effect = lower value", "value": 0.918}, {"measurement": "normalized growth", "setting": "locus YOL078W, strain AVO1, stronger effect = lower value", "value": 0.972}, {"measurement": "normalized growth", "setting": "locus YOL136C, strain PFK27, stronger effect = lower value", "value": 0.935}, {"measurement": "normalized growth", "setting": "locus YOR061W, strain CKA2, stronger effect = lower value", "value": 0.95}, {"measurement": "normalized growth", "setting": "locus YOR119C, strain RIO1, stronger effect = lower value", "value": 1.11}, {"measurement": "normalized growth", "setting": "locus YOR231W, strain MKK1, stronger effect = lower value", "value": 0.884}, {"measurement": "normalized growth", "setting": "locus YOR329C, strain SCD5, stronger effect = lower value", "value": 0.982}, {"measurement": "normalized growth", "setting": "locus YPL031C, strain PHO85, stronger effect = lower value", "value": 1.01}, {"measurement": "normalized growth", "setting": "locus YPL153C, strain RAD53, stronger effect = lower value", "value": 1.03}, {"measurement": "normalized growth", "setting": "locus YPL204W, strain HRR25, stronger effect = lower value", "value": 1.06}, {"measurement": "normalized growth", "setting": "locus YPL209C, strain IPL1, stronger effect = lower value", "value": 0.981}, {"measurement": "normalized growth", "setting": "locus YPL256C, strain CLN2, stronger effect = lower value", "value": 0.952}, {"measurement": "normalized growth", "setting": "locus YPR025C, strain CCL1, stronger effect = lower value", "value": 0.981}, {"measurement": "normalized growth", "setting": "locus YPR106W, strain ISR1, stronger effect = lower value", "value": 0.959}, {"measurement": "normalized growth", "setting": "locus YPR111W, strain DBF20, stronger effect = lower value", "value": 0.932}, {"measurement": "normalized growth", "setting": "strain NNK1, stronger effect = lower value", "value": 0.955}, {"measurement": "normalized growth", "setting": "strain TSCII, stronger effect = lower value", "value": 0.982}]}
{"smiles": "Cc1nn(C)c(C)c1[N+](=O)[O-]", "values": [{"measurement": "normalized growth", "setting": "locus YAL013W, strain DEP1, stronger effect = lower value", "value": 0.996}, {"measurement": "normalized growth", "setting": "locus YBR229C, strain ROT2, stronger effect = lower value", "value": 1.03}, {"measurement": "normalized growth", "setting": "[1]", "value": 0.992}, {"measurement": "normalized growth", "setting": "locus YDL134C, strain PPH21, stronger effect = lower value", "value": 1}, {"measurement": "normalized growth", "setting": "locus YDR150W, strain NUM1, stronger effect = lower value", "value": 0.939}, {"measurement": "normalized growth", "setting": "locus YEL061C, strain CIN8, stronger effect = lower value", "value": 1}, {"measurement": "normalized growth", "setting": "locus YGR078C, strain PAC10, stronger effect = lower value", "value": 0.999}, {"measurement": "normalized growth", "setting": "locus YGR229C, strain SMI1, stronger effect = lower value", "value": 1.01}, {"measurement": "normalized growth", "setting": "[2]", "value": 1.01}, {"measurement": "normalized growth", "setting": "locus YHR087W, strain rtc3, stronger effect = lower value", "value": 1.02}, {"measurement": "normalized growth", "setting": "locus YJR043C, strain POL32, stronger effect = lower value", "value": 0.997}, {"measurement": "normalized growth", "setting": "locus YJR075W, strain HOC1, stronger effect = lower value", "value": 0.988}, {"measurement": "normalized growth", "setting": "locus YKL190W, strain CNB1, stronger effect = lower value", "value": 1}, {"measurement": "normalized growth", "setting": "locus YLR039C, strain RIC1, stronger effect = lower value", "value": 0.998}, {"measurement": "normalized growth", "setting": "locus YLR058C, strain SHM2 (second series), stronger effect = lower value", "value": 1.01}, {"measurement": "normalized growth", "setting": "locus YLR085C, strain ARP6, stronger effect = lower value", "value": 1.02}, {"measurement": "normalized growth", "setting": "locus YLR262C, strain YPT6, stronger effect = lower value", "value": 0.993}, {"measurement": "normalized growth", "setting": "locus YML094W, strain GIM5, stronger effect = lower value", "value": 0.994}, {"measurement": "normalized growth", "setting": "locus YMR219W, strain ESC1, stronger effect = lower value", "value": 1.02}, {"measurement": "normalized growth", "setting": "locus YMR307W, strain GAS1, stronger effect = lower value", "value": 0.994}, {"measurement": "normalized growth", "setting": "locus YNL128W, strain TEP1, stronger effect = lower value", "value": 1.01}, {"measurement": "normalized growth", "setting": "locus YNL153C, strain GIM3, stronger effect = lower value", "value": 1}, {"measurement": "normalized growth", "setting": "locus YNL298W, strain CLA4 (second series), stronger effect = lower value", "value": 1.01}, {"measurement": "normalized growth", "setting": "locus YNL322C, strain KRE1, stronger effect = lower value", "value": 0.996}, {"measurement": "normalized growth", "setting": "locus YNR030W, strain Alg12, stronger effect = lower value", "value": 1.02}, {"measurement": "normalized growth", "setting": "locus YOL006C, strain TOP1, stronger effect = lower value", "value": 1.05}, {"measurement": "normalized growth", "setting": "locus YPL055C, strain LGE1, stronger effect = lower value", "value": 0.867}, {"measurement": "normalized growth", "setting": "locus YPL241C, strain CIN2, stronger effect = lower value", "value": 1}, {"measurement": "normalized growth", "setting": "locus YPR135W, strain CTF4, stronger effect = lower value", "value": 1.03}]}
